Screening results deposited in PubChem BioAssay by National Center for Advancing Translational Sciences (NCATS).
NPC1 promoter act: activators of NPC1 promoter; hit rate 2.4% among 320,000; Huh7 NPC1 promoter luciferase reporter, 24 h; AID 485313; Potency, µM (doses to about 9.22 µM), inactives show at the top dose activation, hits mostly activators; note: % of control where 0% means no effect; nearly all actives have a fitted effect of over 60% in size
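Readout is luciferase luminescence, reflecting NPC1 promoter activation in stably transfected Huh7 cells after 24 h compound exposure at 37 °C in reduced-serum medium with 10% FBS.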
Rab9 promoter act: Rab9 promoter activation. Huh7 Rab9 promoter-luciferase reporter, luminescence, 24 h. hit rate 2.8% among 320,000. Potency, µM (titrated, usually from 9.22 µM), inactives show top-dose activation, negative = inhibition, usual class: activators; note: % of control where 0% means no effect; nearly all actives have a fitted effect of over 60% in size
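Stable Rab9-luc Huh7, 1500 cells/well, 2 h settle; cmpd in DMSO, 24 h, 37 °C/5% CO2; luciferase reagent 10 min RT; luminescence.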
p53 reactivator: mutant p53 re-activation in reporter cells. H1299 p53-A138V BP100-luciferase reporter, luminescence, 24 h. hit rate 0.063% among 320,000. AID 504706. Potency, µM (series often up to 92.2 µM), for inactives: at the highest dose activity change, positive = activation, hits mostly activators; note: % of control where 0% means no effect; nearly all actives have a fitted effect of over 45% in size
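H1299 (p53-null), stable ts p53-A138V + BP100-Luc; 1000 cells/well, Opti-MEM/10% FBS; cpd 4 pt, 1:5; 24 h, 37 deg C, 5% CO2; detection reagent 10 min RT; luminescence.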
FLuc modulator: counter-screen for miR-21 project: firefly luciferase inhibitors or activators. P08659. purified FLuc, Km substrates, luminescence inhibition. Potency, µM (titrated, usually from 57.5 µM), without a hit: at the top dose activity change, negative = inhibition, hits mostly inhibitors. hit rate 6.9% among 360,000. AID 588342;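 note: plate controls were vehicle for no effect and reference inhibitor for full effect; nearly all actives have a fitted effect of over 55% in size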
Target sequence (P08659 whole entry, looked up): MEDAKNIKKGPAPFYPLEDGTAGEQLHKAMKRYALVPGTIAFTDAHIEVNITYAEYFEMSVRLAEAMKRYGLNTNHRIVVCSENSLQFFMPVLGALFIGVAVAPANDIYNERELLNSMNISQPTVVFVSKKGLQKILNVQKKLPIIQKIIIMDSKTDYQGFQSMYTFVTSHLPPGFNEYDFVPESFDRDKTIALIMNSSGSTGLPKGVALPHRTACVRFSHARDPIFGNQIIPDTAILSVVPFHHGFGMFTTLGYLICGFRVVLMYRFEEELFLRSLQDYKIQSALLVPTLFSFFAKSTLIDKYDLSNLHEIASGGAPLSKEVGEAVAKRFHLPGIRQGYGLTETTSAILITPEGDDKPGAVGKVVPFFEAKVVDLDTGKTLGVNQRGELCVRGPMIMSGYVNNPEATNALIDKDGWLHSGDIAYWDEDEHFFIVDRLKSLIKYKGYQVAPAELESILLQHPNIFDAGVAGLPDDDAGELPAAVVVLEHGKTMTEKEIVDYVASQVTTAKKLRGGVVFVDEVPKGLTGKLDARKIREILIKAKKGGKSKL
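Purified P. pyralis luciferase, 10 nM final, with Km-level 10 uM D-luciferin and 10 uM ATP in 50 mM Tris acetate pH 7.5, 10 mM Mg acetate, 0.01% Tween-20, 0.05% BSA; 6-point qHTS titration about 60 µM downward; luminescence read.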
SMN2 splice enh: enhancers of SMN2 splice variant expression; HEK293 SMN2-luciferase splicing reporter, luminescence, 30-36 h; Potency, µM (titrated, usually from 46.1 µM), inactives show top-dose activity change, positive = activation, usual class: activators; hit rate 2.8% among 210,000; note: % of control where 0% means no effect; nearly all actives have a fitted effect of over 55% in size
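HEK293 cells carry an SMN2 minigene-luciferase reporter in which exon 7 inclusion puts luciferase in frame. Cells were seeded at 2000 cells/well, attached for 10-12 hours, then exposed to compounds for 30-36 hours at 37C before ONE-Glo luminescence.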
ELG1 genotoxic: inducers of genotoxicity in HEK293T ELG1-luciferase cells; Potency, µM (doses to about 46 µM), for the others: at the highest dose activity change, positive = activation, most hits filed as activators; HEK293T ELG1-luciferase reporter, luminescence, 16 h; hit rate 1.3% among 330,000; AID 504466; note: % of control where 0% means no effect; nearly all actives have a fitted effect of over 60% in size
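Step 1: seed 2,000 HEK293T ELG1-luciferase cells per well. Step 2: add compound or DMSO, incubate 16 hr at 37 °C. Step 3: ONE-Glo, 30 min at room temperature, read luminescence.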
Active calls of the source: *; u = inconclusive; x = no result shown; [ ] = remark or other dose. A selection: hits, their analogues and other compounds. The true share with any hit is near 7.3%. Calls come from the whole dose curve; as a rule, active = well fitted curve in the direction sought with a large enough effect; inconclusive = small, poorly fitted or top-dose-only effect, or another doubt; inactive = no such curve, though single readings can be large; an effect the other way counts as inactive or inconclusive. Potency is the fitted concentration of half-maximal effect.

SMILES	NPC1 promoter act	Rab9 promoter act	p53 reactivator	FLuc modulator	SMN2 splice enh	ELG1 genotoxic
O=C(O)c1ccc(N/N=C/C=C/c2ccccc2[N+](=O)[O-])cc1	1.4µM*	1.4µM*	25%	3.4µM*	8.9µM*	u
C[C@@H](CO)NC(=O)c1ccc2c3n(nc2c1)-c1ccc(Cl)cc1CO3	1.4µM*	2.8µM*	21%	3µM*	x	7.3µM*
O=C(COc1ccccc1Cl)NCCc1ccc2c(c1)OCCO2	-2%	0%	u	-17%	-7%	6%
CCCC(=O)Nc1cccc(-c2nc3cc(C)c(C)cc3o2)c1	2.2µM*	4µM*	u	0.6µM*	u	u
Clc1ccc(-n2nnc(-c3cccnc3Cl)n2)cc1Cl	1µM*	1.1µM*	20%	1.3µM*	x	10µM*
O=C(CC(C(=O)O)c1ccccc1)c1cccs1 (stereo unspecified)	0%	8%	-2%	3%	x	-2%
COc1cccc(NC(=O)Cn2c(=O)n(-c3ccccc3)c(=O)c3ccc(C(=O)NCc4ccc5c(c4)OCO5)cc32)c1	x	x	x	-1%	12%	x
CC(C)CN=CC1=C(O)c2ccccc2C1=O	1.8µM*	1µM*	9%	12µM*	x	u
Oc1ccccc1C=Nc1ccccc1-c1nc2ccccc2[nH]1	u	u	u	u	32µM*	u
COc1ccc(-c2cc3c(=O)n(CC(=O)NCc4ccc(Cl)cc4)ncn3n2)cc1	11%	29%	x	6%	x	u
CC1=C(C(=O)Nc2ccc(Cl)cc2)C(c2ccc(C(F)(F)F)cc2)n2nnnc2N1 (stereo unspecified)	x	x	x	6%	2%	x
COC(=O)c1ccc(NC(=O)Nc2ccccc2F)cc1	0.4µM*	0.45µM*	3%	2.1µM*	2.5µM*	u
O=c1c(-c2ccccc2)n[nH]c2ccccc12	2.2µM*	3.5µM*	u	9.5µM*	x	0%
Oc1cccc(Nc2nc(-c3ccccc3)nc3ccccc23)c1	-7%	-1%	-2%	u	u	-8%
COc1ccc(NC(=O)c2ccccc2NC(=O)c2cccs2)cc1	16%	22%	2%	15µM*	x	u
COCC(=O)N1CCC[C@@]2(CCN(C(c3ccccc3)c3ccccc3)C2)C1	x	x	x	x	0%	x
O=C(Nc1cccc(C(=O)N2CCN(c3ccccc3)CC2)c1)c1nsc2ccccc12	x	x	x	2.7µM*	x	x
Cc1ccc(/C=C/c2nc3ccccc3[nH]2)cc1	x	x	x	0.076µM*	x	x
O=C(NCCc1ccccc1)C1(S(=O)(=O)c2ccc(Cl)cc2)CC1	-3%	-1%	-3%	-3%	x	0%
COc1ccc(C(=O)O/N=C(\N)c2ccccn2)cc1	0.11µM*	0.4µM*	-14%	0.095µM*	x	u
CC(=O)Nc1ccc(NC(=O)Nc2ccc3c(c2)N(C)C(=O)CS3)cc1	-6%	0%	-5%	-17%	x	-12%
CC1(C)Cc2nc3sc(C(=O)NCCO)c(N)c3cc2CO1	25%	15%	19%	27µM*	u	8%
O=C(Cc1nnc(NC(=O)Nc2ccc(Cl)cc2)s1)NCc1ccccc1	-1%	-8%	-1%	-3%	-2%	6%
COc1ccc(N2CCN(C(=O)C3CCN(S(=O)(=O)c4cccc5nonc45)CC3)CC2)cc1	x	x	x	-3%	x	x
C#CCOCCOCCOCCNc1nc(N2CCN(C(=O)[C@H](CCCN=C(N)N)n3cc(C(N)[C@@H](C)CC)nn3)CC2)nc(N2CCN(C(=O)[C@H](CCCCN)n3cc([C@@H](N)CC(N)=O)nn3)CC2)n1 (stereo partly specified)	x	x	2%	x	x	1%
SMILES	NPC1 promoter act	Rab9 promoter act	p53 reactivator	FLuc modulator	SMN2 splice enh	ELG1 genotoxic
CCC(=O)Nc1nnc(-c2ccc(OC)cc2)o1	13%	1%	u	24µM*	15%	7%
O=C(Cn1c(=O)n(Cc2nc(-c3ccccc3)no2)c(=O)c2ccccc21)Nc1cccc(C(F)(F)F)c1	x	x	x	-3%	x	x
Cn1ccsc1=NC(=O)c1ccc(Cl)cc1	u	u	6%	17µM*	14µM*	u
CN(c1ccc(C(=O)Nc2ccc3c(c2)OCCO3)cc1)S(C)(=O)=O	2.2µM*	1.6µM*	u	7.6µM*	11µM*	u
O=C(Nc1cccc(C(F)(F)F)c1)c1cnn(-c2cccc(F)c2)c1C1CCNCC1	x	x	x	1%	x	x
CCOc1ccc2nc(N3CCOCC3)nc(C)c2c1	4µM*	u	u	11µM*	2.8µM*	9.2µM*
CCn1cc(Br)c(C(=O)Nc2ccc(Cl)c(Cl)c2)n1	u	3.5µM*	u	u	u	u
COc1ccc2cc(C(N)=O)c(=Nc3ccccc3)oc2c1	3.5µM*	1.6µM*	24%	0%	-13%	u
COc1ccc(-c2ccc(-c3nnn(CC(=O)N4CCOCC4)n3)cc2)cc1	3.2µM*	2.8µM*	x	0.38µM*	u	u
COc1cccc([C@@H]2Oc3ccc(Br)cc3C[C@H]2OC(=O)NS(=O)(=O)c2ccc(C)cc2)c1	x	x	x	x	-4%	x
CCN(CC)S(=O)(=O)c1cccc(N=NC2=C(O)CCCC2=O)c1	7%	7%	11%	-3%	-15%	1%
COc1ccc(/C=N/NC(=O)c2nc(-c3ccccc3)cc(-c3ccccc3)n2)cc1O	-2%	-2%	26%	1.5µM*	-42%	-10%
COc1cccc(/C=N/NC(=O)CCCC(=O)Nc2ccc(Br)cc2)c1	-1%	0%	-5%	-19%	12%	-2%
N#Cc1ccc(/C=C/C(=O)c2ccccc2)cc1	18%	5%	-9%	5.4µM*	x	u
O=C(CCS(=O)(=O)c1ccc(Br)cc1)NC1CCCC1	-1%	2%	2%	1%	-6%	-5%
Cc1cc2ncn(C(=O)c3cc(-c4ccccc4)nc4ccccc34)c2cc1C	0%	1%	-4%	u	0%	1%
COc1cccc(/C(C)=N/NS(=O)(=O)c2ccc(Cl)cc2)c1	0%	-1%	-2%	u	-10%	0%
CCc1nn(CC(=O)NCc2cccc(OC)c2OC)c(=O)c2cc3occc3n12	x	x	x	-6%	-2%	x
COc1ccc(-c2cc(-c3cc(OC)ccc3O)[nH]n2)cc1	u	u	u	24µM*	u	9.2µM*
O=c1[nH]c(=O)n(C2CCCO2)cc1Br (stereo unspecified)	2%	-4%	-3%	4%	35µM*	-5%
O=C(COc1ccccc1[N+](=O)[O-])N1CCC(c2nc3ccccc3o2)CC1	x	x	x	1%	x	x
COc1ccc(OC)c2c(N3CC(C)OC(C)C3)cc(C(F)(F)F)nc12 (stereo unspecified)	2.8µM*	3.2µM*	u	7.6µM*	x	u
Cn1ccsc1=NC(=O)c1ccccc1F	4%	21%	12%	-1%	3%	-9%
Cc1ccc(-c2cn3cccnc3n2)cc1NC(=O)Nc1ccc(F)cc1	x	x	x	-3%	20%	x
Cc1ccc(C(=O)Cn2cnc3ccccc3c2=O)cc1C	x	x	x	19µM*	u	x
CCN1C(=O)/C(=C/c2cnn(CC)c2C)SC1=S	1%	1%	19%	u	-4%	u
